Laboratory results from PubChem BioAssay (Tox21).
Records with an inconclusive call do not appear. Activity calls are given as the source filed them. Unless noted, calls follow the shape of the dose curve; as a rule, active = well fitted curve in the direction sought with a large enough effect in the repeat runs; inconclusive = weak or mixed curves; inactive = no such curve, though single readings can be large; an effect the other way counts as inactive or inconclusive.

Key:
[1] = A CellTox Green Cytotoxicity Assay to monitor cytotoxicity in HepG2 cells - 0 hour (AID 1224882); also: nearly all actives have a fitted effect of over 35% in size
Outline: (§1)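 HepG2 cells were seeded together with the CellTox Green dye at 600 cells/well, left 5 h at 37 C/5% CO2, then given compounds in DMSO. Fluorescence from dye bound to dead-cell DNA was read repeatedly over 40 h of treatment at 37 C.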

[2] = A CellTox Green Cytotoxicity Assay to monitor cytotoxicity in HepG2 cells - 32 hour (AID 1224883); also: nearly all actives have a fitted effect of over 50% in size
Outline: as §1

[3] = A CellTox Green Cytotoxicity Assay to monitor cytotoxicity in HEK293 cells - 8 hour (AID 1224884); also: nearly all actives have a fitted effect of over 35% in size
Outline: (§2)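 HEK293 cells premixed with CellTox Green dye were seeded at 600 cells/well and left 5 h at 37 C/5% CO2 before pin transfer of 23 nL compound in DMSO. Fluorescence from dye bound to dead-cell DNA was read during 40 h treatment.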

[4] = qHTS RealTime-Glo MT Cell Viability Assay in HepG2 cells - 16 hour (AID 1224885); also: nearly all actives have a fitted effect of over 50% in size
Outline: (§3)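 HepG2 suspension premixed with RealTime-Glo reagents is plated at 600 cells per well and left 5 h at 37 C/5% CO2. Compounds in DMSO then go in, and bioluminescence reflecting viable cell number is recorded over 40 h.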

[5] = qHTS RealTime-Glo MT Cell Viability Assay in HEK293 cells - 24 hour (AID 1224886); also: top concentration of the series differs between compounds; nearly all actives have a fitted effect of over 50% in size
Outline: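 Reads taken at 0, 8, 16, 24, 32 and 40 h from the same wells. HEK293 cells (600/well) carried RealTime-Glo reagents from seeding, with compound added after a 5 h settle at 37 C.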

[6] = qHTS RealTime-Glo MT Cell Viability Assay in HEK293 cells - 8 hour (AID 1224887); also: top concentration of the series differs between compounds; nearly all actives have a fitted effect of over 50% in size
Outline: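 HEK293 cells mixed with RealTime-Glo reagents (NanoLuc plus cell-permeant prosubstrate) at 600 cells/well, preincubated 5 h at 37 C/5% CO2, then given 23 nL compound in DMSO. Nonlytic luminescence from viable cells was read at 0, 8, 16, 24, 32 and 40 h.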

[7] = A CellTox Green Cytotoxicity Assay to monitor cytotoxicity in HEK293 cells - 16 hour (AID 1224888); also: nearly all actives have a fitted effect of over 35% in size
Outline: as §2

[8] = qHTS RealTime-Glo MT Cell Viability Assay in HepG2 cells - 0 hour (AID 1224889); also: nearly all actives have a fitted effect of over 50% in size; also: potency is read from the fitted curve at half-maximal effect
Outline: as §3

[9] = A CellTox Green Cytotoxicity Assay to monitor cytotoxicity in HepG2 cells - 8 hour (AID 1224890); also: nearly all actives have a fitted effect of over 45% in size
Outline: as §1

[10] = qHTS assay to identify small molecule antagonists of the estrogen receptor alpha (ER-alpha) signaling pathway using the BG1 cell line in the presence of 0.1 nM 17-beta-estradiol - cell viability counter screen (AID 1259241); also: nearly all actives have a fitted effect of over 40% in size
Outline: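 VM7Luc4E2 cells (endogenous full-length ER-alpha, 4xERE-luciferase), cultured 5 days in charcoal-stripped serum, exposed to compounds with 0.1 nM 17beta-estradiol (final) for 22 hr at 37C. Viability read in same wells as live-cell protease fluorescence after 30 min.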

[11] = qHTS assay to identify small molecule antagonists of the androgen receptor (AR) signaling pathway using the MDA cell line in the presence of 0.5 nM R1881 - cell viability counter screen (AID 1259242); also: nearly all actives have a fitted effect of over 45% in size
Outline: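 MDA-kb2 cells (human breast carcinoma, stably carrying MMTV-luciferase reporter) were exposed to compounds with 0.5 nM R1881 (final) for 16 hr at 37C, 0% CO2; viability then read as live-cell protease fluorescence (CellTiter-Fluor, 30 min) in the same wells.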

[12] = qHTS assay to identify small molecule phospholipidosis (PLD) inducers (AID 1259344; active = well fitted curve in the direction sought with a large enough effect; an effect the other way counts as inactive or inconclusive)
Outline: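 Fluorescent phospholipid staining (LipidTOX Red) measured by automated microscopy in fixed HepG2 cells after 24 h treatment; nuclei counterstained with Hoechst 33342; amiodarone as reference inducer.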

[13] = qHTS assay to identify small molecule HDAC inhibitors (AID 1259364); also: top concentration of the series differs between compounds; nearly all actives have a fitted effect of over 45% in size
Outline: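 Wild-type HCT-116 cells were plated overnight, exposed to compounds for 2 h at 37 °C, then given HDAC-Glo class I/II luminogenic reagent for 30 min at room temperature before luminescence was read.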

[14] = qHTS assay to identify small molecule HDAC inhibitors - cell viability counter screen (AID 1259365)
Outline: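 Wild-type HCT-116 cells, 1,500/well, cultured overnight, then compound-treated 2 h at 37 C. Viability measured as ATP luminescence with CellTiter-Glo after 30 min at room temperature.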

[15] = qHTS assay to identify small molecule agonists of the sonic hedgehog signaling (Shh) pathway - cell viability counter screen (AID 1259366); also: nearly all actives have a fitted effect of over 50% in size
Outline: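 NIH/3T3-derived Gli1-Luc reporter cells, 2,000 per well, received compound after 4 h and were treated about 23 h at 37C. Viability measured in the same wells by CellTiter-Fluor fluorescence after 1 h.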

[16] = qHTS assay to identify small molecule antagonists of the sonic hedgehog signaling (Shh) pathway - cell viability counter screen (AID 1259367); also: nearly all actives have a fitted effect of over 55% in size
Outline: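 Using CellTiter-Fluor, viability of Gli1-Luc reporter 3T3 cells is read by fluorescence in the wells used for the Shh luciferase assay. Treatment lasts 23 hr with conditioned medium, then reagent 1 hr at 37C.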

[17] = qHTS assay to identify small molecule agonists of the sonic hedgehog signaling (Shh) pathway (AID 1259368; calls by dose curve; also: series mostly up to about 92 µM; nearly all actives have a fitted effect of over 15% in size)
Outline: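 NIH/3T3-derived 3T3Gli1-Luc cells carrying a stably integrated Gli1 response element–firefly luciferase reporter were plated, left 4 hr at 37 C, then given compounds in DMSO for 24 hr. Luminescence was read 30 min after adding luciferase reagent.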

[18] = qHTS assay to identify small molecule antagonists of the sonic hedgehog signaling (Shh) pathway (AID 1259369; calls by dose curve; also: nearly all actives have a fitted effect of over 45% in size)
Outline: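 NIH/3T3-derived 3T3Gli1-Luc cells with stably integrated Gli1-Luc reporter were preincubated 4hr at 37 C, then given compounds in DMSO plus Shh conditioned medium and incubated 24hr. Firefly luciferase luminescence read after 30min reagent at room temperature.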

[19] = target: Estrogen receptor (Homo sapiens) (UniProt P03372); experiment: qHTS assay to identify small molecule antagonists of the estrogen receptor alpha (ER-alpha) signaling pathway using the BG1 cell line in the presence of 0.1 nM 17-beta-estradiol (AID 1259244); also: nearly all actives have a fitted effect of over 50% in size
Outline: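 VM7Luc4E2 cells (endogenous full-length ER-alpha, stable 4xERE-luciferase) were grown 5 days in phenol red-free medium with charcoal-stripped FBS, then exposed 22 h at 37C to compounds plus 0.1 nM (final) 17beta-estradiol; ONE-Glo luminescence read-out.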
% is scaled to controls: 0 for no effect and ±100 for the full control effect.

Chain of Estrogen receptor (Homo sapiens) (P03372 whole entry, looked up): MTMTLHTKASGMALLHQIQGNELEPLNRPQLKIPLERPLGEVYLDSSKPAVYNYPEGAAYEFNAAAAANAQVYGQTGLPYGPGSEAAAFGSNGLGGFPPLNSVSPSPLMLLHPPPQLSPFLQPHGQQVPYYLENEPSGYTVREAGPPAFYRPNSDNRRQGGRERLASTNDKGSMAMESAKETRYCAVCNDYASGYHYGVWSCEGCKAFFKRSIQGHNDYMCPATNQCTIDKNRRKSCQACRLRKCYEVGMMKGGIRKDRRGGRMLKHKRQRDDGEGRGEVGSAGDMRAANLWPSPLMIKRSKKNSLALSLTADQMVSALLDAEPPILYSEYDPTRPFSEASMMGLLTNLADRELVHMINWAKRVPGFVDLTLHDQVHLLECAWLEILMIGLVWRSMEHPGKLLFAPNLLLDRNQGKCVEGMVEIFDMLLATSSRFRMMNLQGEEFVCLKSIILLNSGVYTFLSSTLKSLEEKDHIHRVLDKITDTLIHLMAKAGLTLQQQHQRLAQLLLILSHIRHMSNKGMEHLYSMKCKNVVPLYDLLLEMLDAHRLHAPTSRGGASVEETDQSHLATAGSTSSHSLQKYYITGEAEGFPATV

COc1cccc(OC)c1C(=O)N[C@@H]1C(=O)N2[C@@H]1SC(C)(C)[C@@H]2C(=O)O
inactive: Potency [1] | Potency [2] | outcome [3] | outcome [4] | Potency [5] | Potency [6] | outcome [7] | Potency [8] | outcome [9] | outcome [10] | outcome [11] | outcome [12] | Potency [13] | outcome [14] | Potency [15] | Potency [16] | outcome [17] | Potency [18]

CCCCCCCCCCCCCCC(=O)O
inactive: Potency [1] | Potency [2] | outcome [3] | outcome [4] | Potency [5] | Potency [6] | outcome [7] | Potency [8] | outcome [9] | outcome [10] | outcome [11] | outcome [19] | Potency [13] | outcome [14] | Potency [15] | Potency [16] | outcome [17] | Potency [18]

CC(=O)OCC(=O)[C@@]1(O)[C@H](C)C[C@H]2[C@@H]3CCC4=CC(=O)C=C[C@]4(C)[C@@]3(F)[C@@H](O)C[C@@]21C
active: Potency [8] 9.52 µM
inactive: Potency [1] | Potency [2] | outcome [3] | outcome [4] | Potency [5] | Potency [6] | outcome [7] | outcome [9] | outcome [10] | outcome [11] | outcome [12] | Potency [13] | outcome [14] | Potency [15] | Potency [16] | outcome [17]

COc1cc(-c2ccc(=O)[nH]n2)ccc1OC(F)F
inactive: Potency [1] | Potency [2] | outcome [3] | outcome [4] | Potency [5] | Potency [6] | outcome [7] | Potency [8] | outcome [9] | outcome [10] | outcome [11] | outcome [12] | Potency [13] | outcome [14] | Potency [15] | Potency [16] | outcome [17] | Potency [18]

CC(C(=O)O)c1cccc(Oc2ccccc2)c1 (stereo not drawn)
inactive: Potency [1] | Potency [2] | outcome [3] | outcome [4] | Potency [5] | Potency [6] | outcome [7] | Potency [8] | outcome [9] | outcome [10] | outcome [11] | outcome [12] | Potency [13] | outcome [14] | Potency [15] | Potency [16] | outcome [17] | Potency [18]

CC(C)CCCO
inactive: Potency [1] | Potency [2] | outcome [3] | outcome [4] | Potency [5] | Potency [6] | outcome [7] | Potency [8] | outcome [9] | outcome [10] | outcome [11] | outcome [19] | outcome [14] | Potency [15] | Potency [16] | outcome [17] | Potency [18]

c1ccc2sc(SN3CCOCC3)nc2c1
inactive: Potency [1] | Potency [2] | outcome [3] | outcome [4] | Potency [5] | Potency [6] | outcome [7] | Potency [8] | outcome [9] | outcome [10] | outcome [11] | outcome [12] | outcome [14] | Potency [15] | Potency [16] | outcome [17] | Potency [18]

Cc1ccc(C(=O)c2ccccc2)cc1
inactive: Potency [1] | Potency [2] | outcome [3] | outcome [4] | Potency [5] | Potency [6] | outcome [7] | Potency [8] | outcome [9] | outcome [10] | outcome [11] | outcome [19] | outcome [14] | Potency [15] | Potency [16] | outcome [17] | Potency [18]

C[N+]1(C)CCCC(OC(=O)C(O)(c2ccccc2)c2ccccc2)C1 (stereo not drawn)
inactive: Potency [1] | Potency [2] | outcome [3] | outcome [4] | Potency [5] | Potency [6] | outcome [7] | Potency [8] | outcome [9] | outcome [10] | outcome [11] | outcome [12] | Potency [13] | outcome [14] | Potency [15] | Potency [16] | outcome [17] | Potency [18]

C[N+]12CCC(CC1)C(OC(=O)C(O)(c1ccccc1)c1ccccc1)C2 (stereo not drawn)
inactive: Potency [1] | Potency [2] | outcome [3] | outcome [4] | Potency [5] | Potency [6] | outcome [7] | Potency [8] | outcome [9] | outcome [10] | outcome [11] | outcome [12] | Potency [13] | outcome [14] | Potency [15] | Potency [16] | outcome [17]

COc1ccccc1OCC1CNC(=O)O1 (stereo not drawn)
inactive: Potency [1] | Potency [2] | outcome [3] | outcome [4] | Potency [5] | Potency [6] | outcome [7] | Potency [8] | outcome [9] | outcome [10] | outcome [11] | PLD induction [12] 3.13% [at 7.66 µM] | outcome [14] | Potency [16] | outcome [17] | Potency [18]

O=C(O)c1cn(C2CC2)c2cc(N3CCNCC3)c(F)cc2c1=O
inactive: Potency [1] | Potency [2] | outcome [3] | outcome [4] | Potency [5] | Potency [6] | outcome [7] | Potency [8] | outcome [9] | outcome [10] | outcome [11] | outcome [12] | Potency [13] | outcome [14] | Potency [16] | outcome [17]

NCCCC[C@H](N[C@@H](CCc1ccccc1)C(=O)O)C(=O)N1CCC[C@H]1C(=O)O
inactive: Potency [1] | Potency [2] | outcome [3] | outcome [4] | Potency [5] | Potency [6] | outcome [7] | Potency [8] | outcome [9] | outcome [10] | outcome [11] | outcome [12] | Potency [13] | outcome [14] | Potency [16] | outcome [17] | Potency [18]

CC(=O)Oc1cccc(C)c1
inactive: Potency [1] | Potency [2] | outcome [3] | outcome [4] | Potency [5] | Potency [6] | outcome [7] | Potency [8] | outcome [9] | outcome [10] | outcome [11] | outcome [12] | Potency [13] | outcome [14] | Potency [16] | outcome [17] | Potency [18]

COc1cc(C(=O)NCc2ccc(OCCN(C)C)cc2)cc(OC)c1OC
inactive: Potency [1] | Potency [2] | outcome [3] | outcome [4] | Potency [5] | Potency [6] | outcome [7] | Potency [8] | outcome [9] | outcome [10] | outcome [11] | outcome [12] | Potency [13] | outcome [14] | Potency [15] | Potency [16] | outcome [17]
